Measurements published in PubChem BioAssay (NCATS).
Where “and” joins values, the source holds several entries; their conditions need not be identical. Identical values can stand only once. Values without a mark were called inactive. Results filed as inconclusive are left out. A call without a number means that no potency is given here. Calls of active or inactive are those of the source. Unless noted, calls come from the whole dose curve; as a rule, active = well fitted curve in the direction sought with a large enough effect; inconclusive = small, poorly fitted or top-dose-only effect, or another doubt; inactive = no such curve, though single readings can be large; an effect the other way counts as inactive or inconclusive.

Key:
[1] = Cell Viability - HepG2 (AID 433; calls by dose curve;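 note: potency is the fitted concentration of half-maximal effect; cells exposed to compound for 40 hours; potency for ATP loss meaning cytotoxicity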); settings: qHTS
Method in brief: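 Cytotoxicity read as ATP loss (CellTiter-Glo luminescence) after 40 hr compound exposure of HepG2, 1500 cells/well, 37 °C. AC50 by Hill equation; 0% set by DMSO, 100% inhibition by 100 uM tamoxifen.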

[2] = Cell Viability - MRC5 (AID 434; calls by dose curve;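 note: potency is the fitted concentration of half-maximal effect; cells exposed to compound for 40 hours at 37 °C; potency reflects cytotoxicity seen as loss of intracellular ATP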); settings: MRC5 lung fibroblast viability, qHTS
Method in brief: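 MRC5 normal human lung fibroblasts (1500/well) were treated with compounds for 40 hr at 37 °C in complete medium, and viable cells were measured as intracellular ATP by CellTiter-Glo luminescence. AC50 came from Hill fits, normalized to DMSO and 100 uM tamoxifen.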

[3] = Cell Viability - SK-N-SH (AID 435; calls by dose curve; note: potency is the fitted concentration of half-maximal effect); settings: SK-N-SH neuroblastoma cell viability qHTS
Method in brief: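 qHTS cytotoxicity: CellTiter-Glo ATP luminescence after 40 h compound exposure of human neuroblastoma SK-N-SH cells at 37 °C. AC50 derived by Hill-equation fitting, with DMSO as basal and 100 uM tamoxifen as full inhibition.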

[4] = Cell Viability - HUV-EC-C (AID 542); settings: HUV-EC-C endothelial cell viability, qHTS; series mostly up to 92.2 µM;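 note: cells exposed to compound for 40 hours; nearly all actives have a fitted effect of over 35% in size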
Method in brief: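 Decrease in cellular ATP, quantified by luciferase luminescence, reflects toxicity in normal human vascular endothelial HUV-EC-C cells given compound for 40 hr in complete culture medium. Values are AC50s from concentration-response curves.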

[5] = Cell Viability - Mesenchymal (AID 546); settings: mesenchymal cells viability, qHTS; series mostly up to 91.7 µM;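 note: cells exposed to compound for 40 hours before reading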
Method in brief: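 Normal human renal glomerulus-derived kidney mesenchymal cells, 1000 per well in complete medium, were treated with compounds for 40 hr at 37 °C. Viability was read as intracellular ATP by CellTiter-Glo luminescence; AC50 values came from Hill-equation fits of qHTS concentration-response data.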

[6] = Cellular Toxicity (caspase-3) HepG2 (AID 654); settings: HepG2 caspase-3 activation, luminescence, 0% = DMSO only, 100% = tamoxifen; series mostly up to 92.2 µM;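 note: cells exposed to compound for 16 hours before reading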
Method in brief: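 qHTS, HepG2, 1500 cells/well, complete medium; cpd 16 h 37 °C; Caspase-Glo 3/7, 20 min RT; lum. Norm: DMSO vs 100 uM tamoxifen; AC50 Hill fit.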

[7] = Cellular Toxicity (caspase-3) HUV-EC-C (AID 656); settings: HUV-EC-C cells, caspase-3 activation (apoptosis), vehicle = 0, 100 µM tamoxifen = 100%; series mostly up to 92.2 µM
Method in brief: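 Luminescent Caspase-Glo 3/7 readout after 16 h, 37 °C compound exposure of HUV-EC-C endothelial cells, 1000 per well, complete medium. AC50 derived by Hill fitting, with DMSO as baseline and 100 uM tamoxifen as full activation.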

[8] = Cellular Toxicity (caspase-3) SHSY5Y (AID 657); settings: SH-SY5Y caspase-3 activation, DMSO zero, 10 µM staurosporine = 100%; series mostly up to 91.7 µM
Method in brief: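 Luminescent Caspase-Glo 3/7 read-out, 1 hr room temperature, follows 16 hours of compound treatment of SH-SY5Y cells at 37 °C. Normalization: DMSO basal, 10 uM staurosporine as 100%; AC50 values from Hill-equation concentration-response fits.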

[9] = Cellular Toxicity (caspase-3) BJ (AID 658); settings: BJ fibroblasts, luminescence, normalized: DMSO 0%, staurosporine 100%; series mostly up to 91.7 µM
Method in brief: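 Luminescent aminoluciferin-substrate cleavage reports caspase 3/7 activity in normal human BJ fibroblasts after 16 hr compound exposure at 37 °C. Normalized to DMSO (basal) and 10 uM staurosporine (100%); AC50 from Hill fit of concentration-response.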

[10] = Cellular Toxicity (caspase-3) MRC-5 (AID 659); settings: MRC-5 cells, luminescence, normalized: DMSO 0%, 10 µM staurosporine 100%; series mostly up to 91.7 µM
Method in brief: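 Luminescence from caspase-cleaved aminoluciferin substrate (Caspase-Glo 3/7, 1 hr RT) reports caspase 3/7 activity in MRC-5 lung fibroblasts after 16 hr compound exposure. Normalized to DMSO basal and 10 uM staurosporine as 100%; AC50 from Hill fits.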

[11] = Cellular Toxicity (caspase-3) SK-N-SH (AID 661); settings: SK-N-SH caspase-3 activation, qHTS, DMSO as zero, staurosporine as full; series mostly up to 91.7 µM
Method in brief: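 Caspase 3/7 activation is measured as a luminescence increase from aminoluciferin released by substrate cleavage in SK-N-SH cells after 16 hr compound treatment; values are AC50 from concentration-response curves.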

[12] = Cellular Toxicity (caspase-3) H-4-II-E (AID 663); settings: H-4-II-E rat hepatoma, scaled: DMSO 0%, 100 µM tamoxifen 100%; series mostly up to 92.2 µM;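 note: cells exposed to compound for 16 hr before readout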
Method in brief: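 Luminescence from caspase-cleaved aminoluciferin substrate, read 20 min after reagent addition, reports caspase 3/7 activation in rat H-4-II-E cells after 16 hr compound exposure. Normalized to DMSO (basal) and 100 uM tamoxifen (100%); AC50 from Hill fits.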

[13] = Cellular Toxicity (caspase-3) N2a (AID 665); settings: N2a cells, luminescence, normalized: DMSO 0%, 10 µM staurosporine 100%; series mostly up to 92.2 µM;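 note: compound exposure lasted 16 h at 37 °C before readout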
Method in brief: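 Plated mouse neuroblastoma N2a cells received titrated compounds for 16 h in complete medium. Caspase activity was then detected with a peptide-aminoluciferin luminescent reagent.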

[14] = Cellular Toxicity (caspase-3) NIH 3T3 (AID 666); settings: NIH 3T3 caspase-3 activation, apoptosis/toxicity, 0% DMSO, 100% is 100 µM tamoxifen; series mostly up to 92.2 µM
Method in brief: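 Concentration-response qHTS in NIH 3T3 mouse fibroblasts scores caspase-3/7 activation as rising luminescence after 16 hr compound exposure. Signals are scaled between DMSO-only and 100 uM tamoxifen.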

[15] = Cellular Toxicity (caspase-3) Renal Proximal Tubule (AID 667); settings: renal proximal tubule cells; series mostly up to 91.7 µM;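 note: cells exposed to compound for 16 hours at 37 °C before detection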
Method in brief: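 Caspase 3/7 activation measured by luminescent aminoluciferin release in primary rat proximal tubule cells after 16 hr compound exposure at 37 °C. AC50 from Hill-fitted concentration-response, scaled between DMSO and 10 uM staurosporine.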

[16] = qHTS assay for small molecule disruptors of the mitochondrial membrane potential - 5 hr assay (AID 651755; calls by dose curve; note: nearly all actives have a fitted effect of over 40% in size; note: potency is the fitted concentration of half-maximal effect); settings: JC-1-type ratio dye; series mostly up to 92.2 µM
Method in brief: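 HepG2 cells, attached overnight at 37C, were exposed to compound or DMSO for 5 hr at 37C, 5% CO2. Mito-MPS dye was then added for 30 min, and fluorescence read at 490/535 nm (monomers) and 540/590 nm (aggregates).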

[17] = target: Peroxisome proliferator-activated receptor alpha (Homo sapiens) (UniProt Q07869); experiment: qHTS assay for small molecule agonists of the peroxisome proliferator-activated receptor alpha (PPARalpha) signaling pathway (AID 651778); settings: PathHunter PPARalpha complementation, chemiluminescence, 6 h; stronger effect = higher value
Method in brief: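 Cells plated at 2,000/well and held overnight at 37 C, 5% CO2, then compound added by pin tool for 6 hr; after PathHunter detection reagent and 60 min at room temperature, chemiluminescence from enzyme complementation was read.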

[18] = target: Nuclear receptor ROR-gamma (Homo sapiens) (UniProt P51449); experiment: qHTS assay for small molecule antagonists of the retinoid-related orphan receptor gamma (ROR-gamma) signaling pathway (AID 651802); settings: ROR-gamma antagonist cell reporter assay; series mostly up to 92.2 µM; note: nearly all actives have a fitted effect of over 60% in size; note: potency is the fitted concentration of half-maximal effect
Method in brief: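 Antagonism is scored as a fall in luminescence from a RORE-luciferase reporter in CHO cells expressing ROR under a TET-inducible promoter, measured 16hr after doxycycline induction in the presence of compound.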

[19] = qHTS assay for small molecule antagonists of the retinoid-related orphan receptor gamma (ROR-gamma) signaling pathway - cell viability counter screen (AID 720652; active = well fitted curve in the direction sought with a large enough effect in the repeat runs; an effect the other way counts as inactive or inconclusive;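 note: CHO reporter cells with doxycycline-induced ROR-gamma expression; compound exposure lasted 16 hr before ATP read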); settings: RORgamma reporter cell line viability counter screen; series mostly up to 92.2 µM
Method in brief: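 Cytotoxicity is quantified via intracellular ATP (CellTiter-Glo luminescence) in doxycycline-induced CHO ROR response element-luciferase reporter cells treated with compound for 16 hr at 37 C, 5% CO2.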

[20] = qHTS assay for cell viability of HEK293 cells (AID 743288); settings: ATP luminescence (CellTiter-Glo), 18 h; max response: stronger effect = lower value; note: nearly all actives have a fitted effect of over 50% in size
Method in brief: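 Total intracellular ATP, measured with a luciferase-coupled reagent, indicates the number of viable HEK293 cells. Exposure to test chemicals lasts 18 h at 37 C in 1,536-well format at 2,000 cells/well.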

Chain of Peroxisome proliferator-activated receptor alpha (Homo sapiens) (Q07869 whole entry, looked up): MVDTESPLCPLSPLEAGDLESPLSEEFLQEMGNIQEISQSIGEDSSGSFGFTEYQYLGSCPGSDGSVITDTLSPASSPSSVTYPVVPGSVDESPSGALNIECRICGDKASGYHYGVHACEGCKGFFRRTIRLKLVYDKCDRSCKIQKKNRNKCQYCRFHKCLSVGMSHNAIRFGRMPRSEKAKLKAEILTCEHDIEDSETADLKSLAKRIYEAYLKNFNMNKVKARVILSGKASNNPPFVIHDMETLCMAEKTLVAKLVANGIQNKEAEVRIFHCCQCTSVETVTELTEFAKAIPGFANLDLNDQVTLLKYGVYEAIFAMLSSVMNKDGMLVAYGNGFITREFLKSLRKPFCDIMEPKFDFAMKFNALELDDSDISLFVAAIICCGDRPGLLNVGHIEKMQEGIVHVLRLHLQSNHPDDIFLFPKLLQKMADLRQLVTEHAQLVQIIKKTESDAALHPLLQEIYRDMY
Chain of Nuclear receptor ROR-gamma (Homo sapiens) (P51449 whole entry, looked up): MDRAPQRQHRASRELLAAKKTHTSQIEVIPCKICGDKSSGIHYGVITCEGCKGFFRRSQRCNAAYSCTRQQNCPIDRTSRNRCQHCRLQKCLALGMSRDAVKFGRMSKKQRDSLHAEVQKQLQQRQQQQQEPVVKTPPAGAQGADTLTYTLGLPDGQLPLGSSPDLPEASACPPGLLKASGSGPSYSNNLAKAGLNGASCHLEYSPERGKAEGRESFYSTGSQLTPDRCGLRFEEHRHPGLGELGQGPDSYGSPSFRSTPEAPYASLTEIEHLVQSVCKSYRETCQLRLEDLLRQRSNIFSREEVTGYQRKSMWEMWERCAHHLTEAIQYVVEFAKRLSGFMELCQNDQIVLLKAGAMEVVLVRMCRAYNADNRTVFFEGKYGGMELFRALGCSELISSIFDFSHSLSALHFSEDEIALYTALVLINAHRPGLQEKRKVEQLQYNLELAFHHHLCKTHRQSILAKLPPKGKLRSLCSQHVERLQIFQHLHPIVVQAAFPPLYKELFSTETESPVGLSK

Compound | Potency [1] | Potency [2] | Potency [3] | outcome [4] | outcome [5] | outcome [6] | outcome [7] | outcome [8] | outcome [9] | outcome [10] | outcome [11] | outcome [12] | outcome [13] | outcome [14] | outcome [15] | Potency [16] | max response [17] | Potency [18] | outcome [19] | max response [20]
CC(=O)/C=C/c1ccccc1 | > 92 µM | > 92 µM | > 92 µM | inactive | inactive | inactive | inactive | inactive | inactive | inactive | inactive | inactive | inactive | inactive | inactive | inactive | -5.69% | inactive | inactive | -4.92%
c1ccc2c(c1)-c1cccc3cccc-2c13 | > 92 µM | > 92 µM | > 92 µM | inactive | inactive | inactive | inactive | inactive | inactive | inactive | inactive | inactive | inactive | inactive | inactive | inactive | -3.35% and -1.28% | inactive | inactive | -24.1% and 3.9%
Oc1ccccc1Cl | > 92 µM | > 92 µM | > 92 µM | inactive | inactive | inactive | inactive | inactive | inactive | inactive | inactive | inactive | inactive | inactive | inactive | inactive | -3.34% |  | inactive | -13.2%
COC1=CC(=O)OC(CCc2ccc3c(c2)OCO3)C1 (stereo not given) | > 92 µM | > 92 µM | > 92 µM | inactive | inactive | inactive | inactive | inactive | inactive | inactive | inactive | inactive | inactive | inactive | inactive | inactive | -0.116% | inactive | inactive | -5.17%
CC(C)COC(=O)c1ccccc1C(=O)OCC(C)C | > 92 µM | > 92 µM | > 92 µM | inactive | inactive | inactive | inactive | inactive | inactive | inactive | inactive | inactive | inactive | inactive | inactive | inactive | -0.716% | inactive | inactive | 0.653%
Oc1ccccc1O |  |  |  |  |  |  |  |  |  |  |  |  |  |  |  |  |  | 5.96 µM (active) |  | 
c1ccc(Nc2ccc3ccccc3c2)cc1 | > 92 µM | > 92 µM | > 92 µM | inactive | inactive | inactive | inactive | inactive | inactive | inactive | inactive | inactive | inactive | inactive | inactive | 42.2 µM (active) | 18.5% and 8.75% | inactive | inactive | -12% and -13.2%
CCOC(=O)c1ccccc1N | > 92 µM | > 92 µM | > 92 µM | inactive | inactive | inactive | inactive | inactive | inactive | inactive | inactive | inactive | inactive | inactive | inactive | inactive | -7.33% | inactive | inactive | -8.89%
